Experimental data published in PubChem BioAssay (NCATS).
Results filed as inconclusive are left out. Unmarked numbers belong to inactive results. Calls of active or inactive are those of the source. Calls come from the whole dose curve; as a rule, active = well fitted inhibition curve with a large enough effect; inconclusive = small, poorly fitted or top-dose-only effect; inactive = no such curve, though single readings can be large or run the other way.
Potency is the fitted concentration of half-maximal effect.

What follows are compounds tested on Zika virus NS2B-NS3 protease (unlinked) (assay: Optimization of GU AMC qHTS for Zika virus inhibitors: Unlinked NS2B-NS3 protease assay (AID 1347151; note: nearly all actives have a fitted effect of over 80% in size;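 for activity change, negative = inhibition: 0% = no-inhibitor control and -100% = no-enzyme control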)). Conditions: recombinant ZIKV NS2B-NS3 protease, fluorogenic AMC substrate; series mostly up to 52.5 µM; activity change, negative = inhibition: at the top concentration.
In short: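 Noncovalent NS2B hydrophilic domain–NS3 protease complex (25 nM final) in 10 mM Tris-HCl pH 8.0, 0.01% Tween 20; AMC substrate, room temperature 15 min (~20% conversion); fluorescence change normalized, 4-parameter Hill fit.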
In the case of `CCCCN(CCCC)CC(O)c1cc(Cl)cc2c1-c1ccc(Cl)cc1/C2=C/c1ccc(Cl)cc1` (configuration not stated), the “activity change, negative = inhibition” value is reported as 13.2%.
`NC(=O)c1ncn([C@@H]2O[C@H](CO)[C@@H](O)[C@H]2O)n1` was tested, and the “activity change, negative = inhibition” value was 2.41%.
With `CCCn1cnc2c1c(=O)n(CCCCC(C)=O)c(=O)n2C` the “activity change, negative = inhibition” value was -12%.
`CCN(CC)CCNC(=O)c1cc(Cl)c(N)cc1OC` was tested, and the “activity change, negative = inhibition” value was -6.12%.
For `C[C@H]1O[C@@H](n2cc(F)c(=O)[nH]c2=O)[C@H](O)[C@@H]1O`, the “activity change, negative = inhibition” value was 2.19%.
In the case of `Cc1c(O)cccc1C(=O)N[C@@H](CSc1ccccc1)[C@H](O)CN1C[C@H]2CCCC[C@H]2C[C@H]1C(=O)NC(C)(C)C`, the “activity change, negative = inhibition” value is reported as -20.5%.
For `CCCCc1ncc(/C=C(\Cc2cccs2)C(=O)O)n1Cc1ccc(C(=O)O)cc1`, the “activity change, negative = inhibition” value was 1.49%.
`OCc1cc(C(O)CNCCCCCCOCCCCc2ccccc2)ccc1O` (configuration not stated) was tested, and the Potency was 26.7 µM (active).
In the case of `CN(C)CCC=C1c2ccccc2CCc2ccccc21`, the “activity change, negative = inhibition” value is reported as 8.1%.
`N=c1c[n+](N2CCOCC2)[n-]o1` was tested, and the “activity change, negative = inhibition” value was -3.82%.
For `O=C1NC(=O)[C@@]2(CCOc3ccc(F)cc32)N1`, the “activity change, negative = inhibition” value was 3.67%.
With `COc1ccc(Cl)cc1C(=O)NCCc1ccc(S(=O)(=O)NC(=O)NC2CCCCC2)cc1` the “activity change, negative = inhibition” value was 6.29%.
With `CNCCC(Oc1ccc(C(F)(F)F)cc1)c1ccccc1` (configuration not stated) the “activity change, negative = inhibition” value was 19%.
`CSc1ccc2c(c1)N(CCC1CCCCN1C)c1ccccc1S2` (configuration not stated) was tested, and the “activity change, negative = inhibition” value was 8.63%.
In the case of `CCN(CC)CCOC(=O)C1(C2CCCCC2)CCCCC1`, the “activity change, negative = inhibition” value is reported as -0.393%.
In the case of `CC(=O)OCC(=O)[C@@]1(O)CC[C@H]2[C@@H]3CCC4=CC(=O)CC[C@]4(C)[C@H]3C(=O)C[C@@]21C`, the “activity change, negative = inhibition” value is reported as 5.86%.
For `COCCOC(=O)C1=C(C)NC(C)=C(C(=O)OC/C=C/c2ccccc2)C1c1cccc([N+](=O)[O-])c1` (configuration not stated), the “activity change, negative = inhibition” value was 0.334%.
